Among the data in PubChem BioAssay are fold change permeability values, retold here.

Structures are written as SMILES. Active and inactive are the calls of the source. Rule as the data show it: active = fold change permeability below about 0.7 or above about 1.3; inactive = in between.

The assay in a line: modulators of brain endothelial barrier permeability, primary screen, cell-based, FITC-avidin fluorescence, HTS (AID 1963498). Also: test concentration not given here. The conditions noted are these: actives lie on both sides.
Regarding `C[C@@H](O[C@H]1OCCN(Cc2nn(P(=O)(O)O)c(=O)[nH]2)[C@H]1c1ccc(F)cc1)c1cc(C(F)(F)F)cc(C(F)(F)F)c1`, the fold change permeability is 1.4 (active).

In the case of `CN1CC[C@]2(CCN3CCc4c(oc5ccccc45)[C@@H]3C2)N(C)C1=O`, the fold change permeability was 1.1 (inactive).

On to `N[C@H](C(=O)O)c1cc(O)cc(O)c1`, for which the fold change permeability is 1.2 (inactive).

On to `O=C(O)c1cccnc1Nc1cccc(C(F)(F)F)c1`, for which the fold change permeability is 0.9 (inactive).

Consider `Oc1ccc2ccccc2c1SSc1c(O)ccc2ccccc12`, for which the fold change permeability is 1.6 (active).

On to `NC1(C(=O)O)CC1`, for which the fold change permeability was 0.9 (inactive).

Consider `CC1=C(C(=O)O)N2C(=O)[C@@H](NC(=O)[C@H](N)C3=CCC=CC3)[C@H]2SC1`, for which the fold change permeability was 0.9 (inactive).

Turning to `NCCOc1cc(C(=O)Nc2cc(OCCN)c3ccccc3n2)nc(C(=O)Nc2cc(OCCN)c3ccccc3n2)c1`, the fold change permeability was 0.9 (inactive).

For `Nc1ccc(-c2ccc3ncc4ccc(=O)n(-c5cccc(C(F)(F)F)c5)c4c3c2)cn1`, the fold change permeability is 1.3 (active).

For the compound `CC1(C)CCC2=C(O1)c1ccccc1C(=O)C2=O`, the fold change permeability is 1.8 (active).

Regarding `O=S(=O)(c1cccc2c(Cl)cccc12)N1CCCNCC1`, the fold change permeability was 1.1 (inactive).

Turning to `COc1cc2nc(N3CCCC3)nc(NCCCCCN3CCCC3)c2cc1OC`, the fold change permeability is 1.2 (inactive).

Consider `Cc1cc(C(=O)N2Cc3cnn(C)c3Nc3ccccc32)ccc1CNC(=O)N1CCN(Cc2cc(O)cc(O)c2)CC1`, for which the fold change permeability is 1.2 (inactive).

In the case of `COc1cc(C[C@H](C)[C@H](C)Cc2ccc3c(c2)OCO3)ccc1O`, the fold change permeability was 1.7 (active).

`Nc1nc(-c2ccccc2)c(Br)c(=O)[nH]1`: the fold change permeability is 1.7 (active).

Consider `CCOC(=O)[C@@H](N)CCC(=O)N[C@@H](CSCc1ccccc1)C(=O)N[C@@H](C(=O)OCC)c1ccccc1`, for which the fold change permeability was 1.3 (active).

As to `CC1=C(/C=C/C(C)=C/C=C/C(C)=C\C(=O)O)C(C)(C)CCC1`, the fold change permeability was 1.4 (active).

Consider `CCC(=O)c1ccc2c(c1)N(CCCN(C)C)c1ccccc1S2`, for which the fold change permeability is 1.1 (inactive).

In the case of `CCCCCCCCCCCCCCCC(=O)OC(CC(=O)O)C[N+](C)(C)C` (centres undefined), the fold change permeability was 1.3 (active).

On to `CCCNC(C)C(=O)Nc1ccccc1C` (centres undefined), for which the fold change permeability is 1 (inactive).

As for `C[C@]12C=CC(=O)C=C1CC[C@@H]1C2=CC[C@]2(C)[C@@H](C(=O)CN3CCN(c4cc(N5CCCC5)nc(N5CCCC5)n4)CC3)CC[C@@H]12`, the fold change permeability is 1.4 (active).

Take `CCN(c1nc(N)c(C(=O)N=C(N)N)nc1Cl)C(C)C`: the fold change permeability is 1.4 (active).

On to `Oc1ccc(O)cc1`, for which the fold change permeability is 1.4 (active).

Take `COc1cc2c(cc1O)CC[C@@H]1[C@@H]2CC[C@]2(C)[C@@H](O)CC[C@@H]12`: the fold change permeability is 1.3 (active).

Take `CC(=O)O[C@H]1Cc2ccccc2N(C(N)=O)c2ccccc21`: the fold change permeability was 1.8 (active).

Regarding `C#CC(N)CCC(=O)O` (centres undefined), the fold change permeability is 1.1 (inactive).

With `CN1CCN(C2=Nc3ccccc3Cc3ccccc32)CC1`, the fold change permeability is 1.2 (inactive).

Regarding `COc1ccccc1-c1cc(Nc2cccc(CS(N)(=O)=O)c2)ncn1`, the fold change permeability was 0.9 (inactive).

Regarding `O=c1c(-c2ccc(O)cc2)coc2cc(O)cc(O)c12`, the fold change permeability was 0.8 (inactive).

For the compound `CN(C)c1cc2c(Nc3ccc4c(cnn4Cc4ccccc4)c3)ncnc2cn1`, the fold change permeability is 3.5 (active).

Consider `Fc1cccc(/C=N\N=C/c2cccc(F)c2)c1`, for which the fold change permeability is 0.8 (inactive).

In the case of `COCCOC(=O)C1=C(C)NC(C)=C(C(=O)OC/C=C/c2ccccc2)C1c1cccc([N+](=O)[O-])c1` (centres undefined), the fold change permeability is 1.2 (inactive).

Regarding `O=C1CCC(c2ccc(-n3ccnc3)cc2)=NN1`, the fold change permeability is 1.1 (inactive).

For `O=C(O)CN(CCN(CC(=O)O)CC(=O)O)CCN(CC(=O)O)CC(=O)O`, the fold change permeability is 1 (inactive).

With `Nc1ncnc2c1ncn2C1CCCO1` (centres undefined), the fold change permeability was 1 (inactive).

Turning to `COC(=O)c1c(C)[nH]c(C)c1C(=O)c1ccccc1Cc1ccccc1`, the fold change permeability was 1.2 (inactive).

As to `C=CCN1CCc2c(cc(O)c(O)c2Cl)C(c2ccccc2)C1` (centres undefined), the fold change permeability was 1 (inactive).

Consider `CN(C)c1ccc(NCc2ccccn2)cc1`, for which the fold change permeability is 1.5 (active).

Regarding `O=CN(O)CCCP(=O)(O)O`, the fold change permeability was 2.2 (active).
